High-throughput results: PubChem BioAssay, several laboratories
FBA Mtb inh: inhibitors of M. tuberculosis fructose-bisphosphate aldolase; P9WQA3; purified M. tuberculosis FBA, fluorescence read-out; inhibition, % at 1 µM; 360,000 tested, 2.3% active; in the data active = inhibition above about 27%
BoNT-F LC inh: BoNT F light chain protease inhibition; AID 588497; 360,000 tested, 0.22% active; inhibition, % at 10 µM; Multiplex microsphere protease cleavage assay, flow cytometry; in the data active = inhibition above about 35%, passing the limit was not always enough; inconclusive = no clear call, values can overlap the other calls
GDH-TPI inh: inhibits GDH-TPI coupling enzymes, artifact for Mtb FBA screen. inhibition, % at 4.8 µM. 360,000 tested, 1.2% active. GDH-TPI coupled enzyme counterscreen, NADH absorbance; in the data active = inhibition above about 30%
Anthrax LF prot: blocks Bacillus anthracis lethal factor protease. inhibition, % at 10 µM. P15917. multiplex microsphere protease cleavage assay, LF. 360,000 tested, 0.12% active
Target sequence (P15917 whole entry, looked up): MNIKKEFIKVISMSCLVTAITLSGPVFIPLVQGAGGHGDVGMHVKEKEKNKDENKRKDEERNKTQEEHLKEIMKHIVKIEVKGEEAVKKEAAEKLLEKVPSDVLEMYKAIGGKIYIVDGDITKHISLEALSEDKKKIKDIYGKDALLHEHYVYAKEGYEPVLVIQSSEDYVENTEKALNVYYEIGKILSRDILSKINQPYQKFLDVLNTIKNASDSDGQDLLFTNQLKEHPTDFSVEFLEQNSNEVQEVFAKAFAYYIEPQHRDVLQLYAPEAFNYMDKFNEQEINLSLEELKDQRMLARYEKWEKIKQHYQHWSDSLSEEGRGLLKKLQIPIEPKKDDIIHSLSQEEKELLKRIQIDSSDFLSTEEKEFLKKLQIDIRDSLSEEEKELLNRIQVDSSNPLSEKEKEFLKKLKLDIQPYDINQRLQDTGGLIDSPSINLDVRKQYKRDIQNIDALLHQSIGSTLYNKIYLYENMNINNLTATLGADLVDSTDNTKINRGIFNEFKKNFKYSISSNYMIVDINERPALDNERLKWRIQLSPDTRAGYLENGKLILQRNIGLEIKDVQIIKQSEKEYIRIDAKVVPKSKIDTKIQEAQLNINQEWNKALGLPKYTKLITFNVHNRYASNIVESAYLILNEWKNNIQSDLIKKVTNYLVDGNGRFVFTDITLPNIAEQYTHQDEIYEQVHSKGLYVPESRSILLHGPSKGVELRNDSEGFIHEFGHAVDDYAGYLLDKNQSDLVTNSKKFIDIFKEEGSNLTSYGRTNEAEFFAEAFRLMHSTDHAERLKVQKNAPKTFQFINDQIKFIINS
BoNT A protease: inhibitors of Botulinum neurotoxin A light chain protease; multiplex microsphere protease substrate cleavage, flow cytometry; inhibition, % at 10 µM; 360,000 tested, 0.17% active; AID 588499
Autofluor counter: compound fluorescence in toxin protease inhibitor counterscreen; compound autofluorescence counterscreen, microsphere flow cytometry; active compounds read high; fluorescence intensity (no concentration beside the values); AID 624483; 360,000 tested, 3.1% active; in the data active = fluorescence intensity above about 16000; inconclusive = no clear call, values can overlap the other calls
Numbers stand for hits; i = inactive; ? = inconclusive; nt = no result given; + = active, no number. Shown are actives, neighbours in structure and some others; about 6.6% of the full set was active somewhere. Rule as the data show it, unless noted: active = inhibition above about 30%; inconclusive = no clear call, values can overlap the other calls; inactive = below that.

SMILES | FBA Mtb inh | BoNT-F LC inh | GDH-TPI inh | Anthrax LF prot | BoNT A protease | Autofluor counter
CCn1c(SCC(=O)Nc2cc(C)on2)nnc1-c1c[nH]c2ccccc12 | i | i | i | i | i | i
N#CCCSCc1ccc(C(=O)O)o1 | i | i | i | i | i | i
CC(C)(C)NC(=O)C(c1c[nH]c2ccccc12)N(C(=O)Cn1nnc(-c2ccc(Cl)cc2)n1)c1ccccc1F (stereo unspecified) | i | i | i | i | i | i
COCCCNC(=O)C1CCN(S(=O)(=O)c2c(C)noc2/C=C\c2ccc(OC)cc2)CC1 | i | i | 38.7 | ? | ? | ?
Cc1c(-c2ccccc2)c(-c2ccc(OCCN(C)C)cc2)n2ccccc12 | i | i | i | i | i | i
CCCCOc1ccc(-c2nnn(CC(=O)NCCc3c[nH]c4ccccc34)n2)cc1 | i | i | i | i | ? | 23887
O=c1cc(CSc2nnc(-c3ccco3)o2)c2ccccc2[nH]1 | i | i | i | i | ? | 22171
O=C(NCCCN1CCOCC1)c1cc2c(s1)-c1ccccc1OC2 | + | i | 35.3 | i | i | i
c1cn(CCCNC2CCCCCCC2)cn1 | i | ? | i | i | i | i
CCCc1nc2cc(CC(=O)OC)ccc2o1 | i | i | i | i | i | 24068
O=C(NNS(=O)(=O)c1ccccc1)C1CC(c2cccnc2)=NO1 (stereo unspecified) | i | i | i | i | i | i
Cc1onc(-c2c(F)cccc2Cl)c1C(=O)Nc1cccc2nsnc12 | i | i | i | i | i | 22508
COc1ccc(C(=O)/C(=C\c2ccco2)N2C=CC=CC2=C(C#N)C#N)cc1 | i | i | 50.9 | i | i | i
Nc1cc(=O)[nH]c(SCc2ccccc2Cl)n1 | i | i | i | i | i | i
CCC1(C)Cc2c(sc3c2c(=O)n(C)c2nnc(SCC(=O)c4ccccc4)n32)CO1 (stereo unspecified) | i | i | i | i | i | 20408
CCc1ccc(NC(=O)COC(=O)/C=C/c2c(C)nn(C3CCS(=O)(=O)C3)c2Cl)cc1 (stereo unspecified) | i | i | i | i | i | i
COC(=O)CC/C(O)=C1\C(=O)CC(C)(C)CC1=NCCc1nc2ccccc2[nH]1 | i | i | i | i | i | i
C=CCn1c(-c2cccc3ccccc23)n[nH]c1=S | i | i | i | i | i | 21011
CNc1cncc(-c2ccc(CN3CCOCC3)cc2)n1 | + | i | i | i | i | i
CCOC(=O)N1CCN(Cc2nc3cc(NC(=O)c4ccco4)ccc3n2CC)CC1 | i | i | i | i | i | i
CCOC(=O)C1CCN(C(=O)COC(=O)/C=C/c2cccc(OC)c2OC)CC1 | i | i | i | i | i | i
O=C(Nc1ccc2c(c1)C(=O)N(c1ccccc1)C2=O)c1cccs1 | i | i | i | i | i | i
CCCCN(C(=O)NC(=O)Nc1ccc(C)cn1)S(C)(=O)=O | i | i | i | i | i | i
O=C(COc1ccc(S(=O)(=O)N2CCCC2)cc1Cl)NC1CCCC1 | i | i | i | i | i | 20890
COc1cc(/C(O)=C(\C#N)c2nc3ccccc3[nH]2)cc(OC)c1OC | i | i | 38 | i | i | i
SMILES | FBA Mtb inh | BoNT-F LC inh | GDH-TPI inh | Anthrax LF prot | BoNT A protease | Autofluor counter
Cc1cc(C)c2[nH]c(=O)c(C(c3nnnn3CC3CCCO3)N3CCCC(C)C3)cc2c1 (stereo unspecified) | i | i | i | i | i | i
CC1CN(CCOc2ccc(F)cc2)CC(C)O1 (stereo unspecified) | i | 35.5 | i | i | i | i
CCN(CC)S(=O)(=O)c1cccc(C(=O)OCC(=O)c2ccc3c(c2)OCCO3)c1 | i | i | i | i | i | i
COc1ccc(-c2csc(C(C#N)=C(O)CSc3nccn3C)n2)cc1OC | i | i | i | i | i | i
O=C(c1cccc(F)c1F)N1CCCC1 | i | i | i | i | i | i
COC(=O)CSc1nc(C)c(C(C)=O)cc1C#N | i | i | i | i | ? | 20891
CCn1c(CC(=O)Nc2ccc(C)cc2)nnc1SCC(=O)N1CCOCC1 | i | i | i | i | i | i
CCN(C(=O)COC(=O)/C(C#N)=C/c1cc(C)n(CCOC)c1C)c1c(N)n(Cc2ccccc2)c(=O)[nH]c1=O | i | i | 36.8 | i | i | i
CCCCCCCCCCCCCCCC(=O)NCCc1c[nH]c2ccccc12 | i | i | i | i | i | i
Cn1c(SCC(=O)N2CCOCC2)nnc1-c1ccc(Cl)cc1Cl | i | i | i | i | i | 23071
CC(C)Sc1ncnc2c1oc1ccccc12 | i | i | i | i | i | 23211
CCCCCCSc1cccc(-c2nc3ccc(Cl)cn3c2NCc2ccccc2)c1 | i | i | i | i | i | i
CC(C)N(C)c1ncnc2c1ncn2[C@H]1CN(Cc2ccc3c(c2)OCO3)C[C@@H](CO)O1 | i | i | i | i | i | i
